Screening results as filed in PubChem BioAssay.
EBI2 block – blocks human EBI2 receptor beta-arrestin signaling. P32249. EBI2 beta-arrestin recruitment, luminescence, 7a,25-OHC stimulated. inhibition, % at 5 µM. 360,000 compounds, 0.81% hits; in the data active = inhibition above about 38%;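 also: enzyme fragment complementation signal reports receptor beta-arrestin coupling in cells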
Target sequence (P32249 whole entry, looked up, the tested form may be a part): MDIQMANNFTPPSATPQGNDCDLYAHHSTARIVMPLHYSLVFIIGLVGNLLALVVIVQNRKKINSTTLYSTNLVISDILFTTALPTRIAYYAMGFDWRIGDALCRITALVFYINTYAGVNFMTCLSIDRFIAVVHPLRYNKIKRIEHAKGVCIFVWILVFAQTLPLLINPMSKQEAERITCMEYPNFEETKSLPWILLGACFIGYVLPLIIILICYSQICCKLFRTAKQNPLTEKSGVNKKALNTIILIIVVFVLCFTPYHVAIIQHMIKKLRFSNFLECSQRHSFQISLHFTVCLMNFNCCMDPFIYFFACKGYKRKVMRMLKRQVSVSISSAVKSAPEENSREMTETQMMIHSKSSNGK
TIM10 inh – inhibits growth of TIM10 yeast strain; S. cerevisiae TIM10 strain growth, BacTiter-Glo luminescence, 24 h; inhibition, % at 10 µM; 330,000 compounds, 1.4% hits; AID 463195;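 active = inhibition of 40% or more at the single tested concentration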;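 also: wild-type TIM10 isogenic control strain grown at permissive 25 °C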
PfHsp90 set2 – reduces growth (ATP signal) of yeast expressing P. falciparum Hsp90 | S. cerevisiae expressing PfHsp90, BacTiter-Glo ATP, 48 h; yeast lacking PDR1 and PDR3 efflux regulators | inhibition, % at 9.4 µM | 310,000 compounds, 0.32% hits | AID 504621;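 active = every replicate shows inhibition above about 80%, whatever the replicate mean, limit read from the data; inconclusive = mean inhibition reaches the set limit but some replicate falls short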
tim23-1 inh – growth inhibitors of tim23-1 mutant yeast; S. cerevisiae tim23-1 growth, BacTiter-Glo luminescence, 24 h; inhibition, % at 20 µM; 330,000 compounds, 1.3% hits;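 active = growth inhibition of the mutant yeast at or above 50%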;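 also: temperature-sensitive mutant grown at 25 °C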
tim10-1 inh – inhibits growth of tim10-1 mutant yeast. S. cerevisiae tim10-1 ts strain growth, BacTiter-Glo, 24 h. inhibition, % at 20 µM. 330,000 compounds, 2.2% hits. AID 463190;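 active = inhibition of at least 40%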;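 also: mutant grown at 25 °C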
SKKanGAS inh – inhibitors of SKKanGAS S. pyogenes growth in kanamycin (SK-promoter or general growth effect); BacTiter-Glo, 6 h; inhibition, % at 7.5 µM; 300,000 compounds, 1.3% hits;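 active = mean replicate score, as percent of positive control median, at least 50; inconclusive = mean below 50 but one replicate at or above 50; inactive = mean and every replicate below 50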;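 also: strain carries kanamycin resistance gene driven by streptokinase promoter and grows in 40 µg/ml kanamycin; loss of luminescence reflects streptokinase promoter inhibition or plain growth inhibition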
tim10-1 confirm – tim10-1 yeast growth inhibition, confirmed. shares compounds with tim10-1 inh. S. cerevisiae tim10-1 ts strain growth, BacTiter-Glo, 24 h. inhibition, % at 20 µM. 7,400 compounds, 56% hits. AID 463213;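 active = inhibition of yeast growth at or above a set limit in either of two repeat tests at 20 µM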;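 also: tim10-1 mutant grown at permissive 25 °C to find synthetic lethal compounds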
Of the large screens only hits and unclear results are named; the others gave an inactive call (follow-up assays come after a bar, where shown). Shown are actives, neighbours in structure and some others; about 4.7% of the full set was active somewhere.

Cc1ccc(N2CCN(C(=O)NC3CCCCC3)CC2C)cc1 (centres undefined)	none
COc1ccc(NS(=O)(=O)c2ccc3oc4ccccc4c3c2)cn1	tim10-1 inh 44 | tim10-1 confirm 36
CC(C)c1c(C(=O)N/N=C/c2ccc(OCc3ccccc3)cc2)nnn1-c1nonc1N	none
CCOc1ccc(N(CC(=O)Nc2ccc(C)c(C)c2)S(C)(=O)=O)cc1	none
O=C(N/N=C\c1ccc(O)c([N+](=O)[O-])c1)C1COc2ccccc2O1 (centres undefined)	none
Nc1ncn(C23CC4CC(CC(C4)C2)C3)n1	none
N#Cc1c(NC(=O)c2ccc(Cn3cc(Br)cn3)o2)sc2c1CCCCCC2	tim10-1 inh 41 | tim10-1 confirm 32
CN(C)CCC(=O)C(Cc1ccccc1)c1ccccc1 (centres undefined)	tim10-1 inh 45.1 | tim10-1 confirm 45.0
CCCCNC(=S)Nc1ccc([N+](=O)[O-])cc1	tim10-1 inh 50 | tim10-1 confirm inactive
Cc1cc(C)c(C(=O)NC2CC(C)(C)Cc3c2cnn3-c2ccccc2)o1 (centres undefined)	tim10-1 inh 45.0 | tim10-1 confirm inactive
CCCN(CCC)C(=O)C1CCCN(S(=O)(=O)c2ccc3c(c2)oc(=O)n3C)C1 (centres undefined)	none
COc1ccc(-c2cc(C(F)(F)F)nc(N3CCN(Cc4ccccc4)CC3)n2)cc1OC	tim10-1 inh 45.7 | tim10-1 confirm inactive
O=C(Nc1cccc2ccccc12)c1ccc([N+](=O)[O-])s1	none
O=C1C(c2ccc(F)cc2)N(Cc2ccc3c(c2)OCO3)C(=O)CN1C1CCCC1 (centres undefined)	none
N#Cc1nc(-c2cccs2)oc1NCCN1CCOCC1	none (no result: PfHsp90 set2)
Oc1ccc(Br)cc1/C=N/n1cnc2ccccc21	tim10-1 inh 42.3 | tim10-1 confirm inactive
CCn1c(/C=C/c2ccccc2)nc2ccccc2c1=O	none
CCCNC(=O)C(=O)NCCC1=CCCCC1	none (no result: PfHsp90 set2)
Nc1ccc(-c2cc(-c3cccc(N)c3)nc(-c3ccccc3)n2)cc1	none
CN(C)CCCN(C(=O)c1ccc(S(=O)(=O)N2CCc3ccccc32)cc1)c1nc2ccc(Cl)cc2s1	tim10-1 inh 43 | tim10-1 confirm 34
O=C(NNC(=O)c1ccccc1OCc1ccc(F)cc1)c1ccccc1O	SKKanGAS inh 93
Cc1ccc(S(=O)(=O)NC(=O)c2ccc(-c3ccc(-c4ccccc4)cc3)o2)c(C)c1	tim10-1 inh 43 (no result: EBI2 block, PfHsp90 set2) | tim10-1 confirm 33
CCCCNc1cc(NC(C)=O)cc2cc(OC)c(OC)cc12	tim10-1 inh 44 | tim10-1 confirm inactive
Cc1ccc(S(=O)(=O)c2nc(S(C)(=O)=O)sc2N2CCC(C)CC2)cc1	tim10-1 inh 46 | tim10-1 confirm inactive
Cc1ccc(NC(=O)CN(c2ccc(Cl)cc2)S(=O)(=O)c2cc([N+](=O)[O-])ccc2Cl)c(C)c1	tim10-1 inh 44.5 | tim10-1 confirm inactive
COc1cc(C2CC(=O)Oc3cc(C)c(Br)c(C)c32)cc(OC)c1OC (centres undefined)	none (no result: SKKanGAS inh)
COc1ccc(C(Nc2ccccn2)c2c(NC(=O)c3ccco3)sc(C)c2C)cc1 (centres undefined)	tim10-1 inh 41.1 | tim10-1 confirm inactive
O=c1oc2cc(O)ccc2s1	none
C#CCNC(=O)C[C@@H]1C[C@@]2(C(=O)OC)CC(C)(C)CC=C2N(Cc2ccccc2)C1=O	none (no result: TIM10 inh, PfHsp90 set2, tim23-1 inh, tim10-1 inh, SKKanGAS inh)
O=C(Nc1ncc2c(n1)-c1ccccc1CC2)c1ccccc1	tim10-1 inh 47 | tim10-1 confirm inactive
Cc1ccccc1C1C(C#N)=C2NC(=O)c3c(sc4c3CCCCC4)N2C2=C1C(=O)CC(C)(C)C2 (centres undefined)	tim10-1 inh 46 (no result: EBI2 block, PfHsp90 set2) | tim10-1 confirm 32
O=C(CNc1ccc2ccccc2c1)N/N=C/c1ccncc1	none
N#Cc1ccc(Cn2ccnc2C(=O)Nc2ccccc2)cc1	tim10-1 inh 57.0 | tim10-1 confirm inactive
Cc1cccc2c1-c1sc(C(=O)Nc3ccccc3N3CCN(C)CC3)cc1CO2	none
Cc1ccc(-n2ncc3c2CCCC3NC(=O)c2ccccc2N2CCOCC2)cc1C (centres undefined)	PfHsp90 set2 114.0
COc1ccc(NC(=O)CSc2nc(C)cc(C)n2)cc1	none
Cc1ccc([N+](=O)[O-])cc1NC(=O)CN(C1CCCCC1)S(=O)(=O)c1ccc(Cl)cc1	none (no result: TIM10 inh, tim23-1 inh, tim10-1 inh)
Cc1ccc(CNC(=O)Cn2ccc3cc(S(=O)(=O)N4CCCC4)ccc32)o1	none
O=[N+]([O-])c1ccc2c(c1)ncn2CCc1ccccc1	none
CCN(CC)S(=O)(=O)c1ccc(OC)c(NC(=O)c2cccc([N+](=O)[O-])c2C)c1	none (no result: PfHsp90 set2)
CSc1nc2nccc(/C=C\c3ccccc3)n2n1	tim10-1 inh 52.9 | tim10-1 confirm 38.2
CN(C)CCNC(=O)C(c1ccccc1)c1ccccc1	none
O=c1[nH]c2ccccc2n2cnnc12	none
COc1cc(C(=O)Nc2ccc3nc(N4CCOCC4)sc3c2)cc(OC)c1OC	tim10-1 inh 41.2 (no result: SKKanGAS inh) | tim10-1 confirm inactive
CCCN1C(=O)c2ccc(C(=O)Nc3ccccc3C(=O)O)cc2C1=O	none
COC(=O)N/N=C/c1ccc(-c2cccc(Cl)c2)o1	none
Cc1ccc(S(=O)(=O)N/N=C\C=C\c2ccccc2)cc1	none
O=C(COc1ccc(Cl)cc1[N+](=O)[O-])N1CCCCCC1	none
CC(C)NC(=O)C1(C)Cc2c(-c3ccc(N(C)C)cc3)ccnc2O1 (centres undefined)	none (no result: TIM10 inh, PfHsp90 set2, tim23-1 inh, tim10-1 inh, SKKanGAS inh)
O=c1c2c([nH]n1-c1ccccc1)CCCC2	tim10-1 inh 46 | tim10-1 confirm inactive
O=C(NCc1cccnc1)c1ccc(Br)o1	none (no result: PfHsp90 set2)
Cc1ccc(OCC(=O)N2CCCCCCC2)cc1	none
CCOC(=O)C1C(c2cccc([N+](=O)[O-])c2)C2C(=O)NN=C2CC1(C)O (centres undefined)	none
Cc1cc(C)n(CC(=O)NNC(=O)c2ccc(S(C)(=O)=O)cc2)n1	none (no result: SKKanGAS inh)
Brc1ccc(-c2csc3ncnc(-n4nnc5ccccc54)c23)cc1	tim10-1 inh 45.2 | tim10-1 confirm 32.2
COc1ccccc1-c1nn2c(C3COc4ccccc4O3)nnc2s1 (centres undefined)	tim10-1 inh 46.0 (no result: PfHsp90 set2) | tim10-1 confirm 48.2
Cc1c(C(=N)C(C#N)C#N)c(=N)oc2c1ccc1ccccc12	tim10-1 inh 41.3 | tim10-1 confirm inactive
CC(C)OC(=O)c1cccc(NC(=O)CSc2nnc(N)s2)c1	none (no result: PfHsp90 set2)
CCOc1cc(N2CCOCC2)c(OCC)cc1NC(=O)c1ccc2ccccc2n1	tim10-1 inh 45 | tim10-1 confirm inactive
CCOC(=O)CC(c1ccc([N+](=O)[O-])cc1)n1c(C)ccc1C (centres undefined)	none
